PubChem BioAssay (NCI)
About 83,000 compounds went through this panel and 20% of them were active in at least one assay; those are over-represented in the sample as a whole.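 Activity criterion: percent growth below 10, measured after cells in 96-well plates were exposed to a single compound concentration for 48 hours.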 A number with no mark means an inactive call. The source made the active and inactive calls.

Assays:
Test in all cases: NCI-60 one-dose screen, 48 h (100 = growth as untreated, 0 = no growth, -100 = all killed)
Settings in all cases: 10 µM unless noted
DU-145 prostate = test system: DU-145 prostate
K-562 leukemia = test system: K-562 leukemia
MALME-3M melanoma = test system: MALME-3M melanoma
MDA-MB-231 breast = test system: MDA-MB-231 breast
RXF 393 renal = test system: RXF 393 renal
SF-268 CNS = test system: SF-268 CNS
SF-295 CNS = test system: SF-295 CNS
SF-539 CNS = test system: SF-539 CNS
UACC-257 melanoma = test system: UACC-257 melanoma
M14 melanoma = test system: M14 melanoma
HCT-15 colon = test system: HCT-15 colon
HT29 colon = test system: HT29 colon
SNB-75 CNS = test system: SNB-75 CNS
SNB-19 CNS = test system: SNB-19 CNS
U251 CNS = test system: U251 CNS
PC-3 prostate = test system: PC-3 prostate
SK-MEL-5 melanoma = test system: SK-MEL-5 melanoma
UACC-62 melanoma = test system: UACC-62 melanoma
LOX IMVI melanoma = test system: LOX IMVI melanoma
SK-MEL-28 melanoma = test system: SK-MEL-28 melanoma

SMILES	growth (DU-145 prostate)	growth (K-562 leukemia)	growth (MALME-3M melanoma)	growth (MDA-MB-231 breast)	growth (RXF 393 renal)	growth (SF-268 CNS)	growth (SF-295 CNS)	growth (SF-539 CNS)	growth (UACC-257 melanoma)	growth (M14 melanoma)	growth (HCT-15 colon)	growth (HT29 colon)	growth (SNB-75 CNS)	growth (SNB-19 CNS)	growth (U251 CNS)	growth (PC-3 prostate)	growth (SK-MEL-5 melanoma)	growth (UACC-62 melanoma)	growth (LOX IMVI melanoma)	growth (SK-MEL-28 melanoma)
CCCCCCC(C)N(CC(C)(C)O)C(=O)c1ccc([N+](=O)[O-])cc1 (stereo not given)	101%	85.1%	95.8%	106%	100%	110%	88.6%	108%	106%	93.4%	104%	91.6%	97.3%	95.4%	97.4%	87.2%	95%	91.4%	104%	111%
Cc1ccc(S(=O)(=O)NC(CCC(=O)Nc2ccccc2)C(=O)Nc2ccccc2)cc1 (stereo not given)	5.02% (active)	3.93% (active)	-36.5% (active)	-30.1% (active)	-24.6% (active)	8.46% (active)	-3.31% (active)	-75.6% (active)	-18.4% (active)	3.93% (active)	0.514% (active)	-14.5% (active)	-24.9% (active)	-3.81% (active)	-43.8% (active)	-10.4% (active)	-65.5% (active)	-45.6% (active)	-21.6% (active)	-33.2% (active)
O=C(CCl)NC1c2ccccc2Oc2ccccc21	65.5%	45.6%	74.1%	60.7%	80.1%	64.4%	81.2%	82.4%	63.6%	77.8%	50.8%	80.5%	74.5%	94.3%	47.7%	80.7%	73.8%	68.1%	-1.57% (active)	92%
Cc1nc2c(nnn2-c2ccccc2)c2nc(-c3ccc(Cl)cc3)oc(=O)c12	119%	112%	101%	119%	104%	103%	102%	96.8%	117%	108%	108%	115%	91.4%	107%	106%	105%	103%	98.4%	96.9%	102%
COc1cc(-c2nn(-c3ccc(NC(=O)Nc4ccc(Cl)c(Cl)c4)cc3)cc2-c2ccncc2)ccc1Cl	40.8%	17.2%	57.2%	43.3%	22.6%	44.3%	3.1% (active)	54%	56.5%	24.5%	28.9%	18.1%	25%	36.9%	24.3%	16.9%	48%	32.8%	20.1%	41.5%
CCC(CCCN1C(=O)c2ccccc2C1=O)Nc1cc(OC)cc2cccnc12 (stereo not given)	102%	77.2%	142%	93.2%	-5.08% (active)	119%	111%	93.4%	100%	-100% (active)	92.4%	105%	93%	106%	101%	86.9%	89.9%	82.6%	93.5%	111%
O=C(Nc1cccc(Cn2c(=O)[nH]c3ccc(Oc4ncccn4)cc3c2=O)c1)c1cccc(F)c1	80.1%	45.1%	97.2%	74.7%	87.1%	74.1%	81.8%	80.1%	67.3%	78.6%	83%	75.7%	75%	72.6%	82.3%	64.3%	65.5%	58.4%	86%	93.8%
O=C(NC1CCN(Cc2ccccc2)CC1)c1cc(-c2cccnc2)nc2ccc(Cl)cc12	87.5%	2.45% (active)	74%	58.8%	82.1%	100%	67.6%	63.9%	83.2%	77.9%	9.1% (active)	4.33% (active)	95.6%	91.4%	56.2%	69.2%	50.2%	8.77% (active)	45.2%	94.1%
COC(=O)/C=C1/CCCCC1(C)C(=O)OC (stereo not given)	112%	103%	109%	110%	106%	110%	120%	119%	98.4%	101%	93.1%	102%	91.6%	102%	97.2%	102%	112%	106%	102%	100%
O=C1/C(=C/c2ccc(Cl)cc2)CCC/C1=C\c1ccc(Cl)cc1	91.7%	67.9%	90.5%	95.6%	56.4%	84.1%	94.5%	88.1%	81.5%	69.7%	80.9%	6.8% (active)	90.1%	92.5%	14.7%	90.8%	84.6%	80.5%	-67.7% (active)	110%
CNCCCNCCCCNCCCN1C(=O)c2ccc3c4c(ccc(c24)C1=O)C(=O)N(CCCNCc1ccccc1OC)C3=O	29.1%	20.2%	-26.1% (active)	47.3%	20.1%	17.7%	22.1%	21.7%	29.2%	24%	46.8%	4.56% (active)	-0.885% (active)	36%	41.2%	58.7%	10.7%	-1.88% (active)	8.88% (active)	-9.35% (active)
c1ccc(C(=NNc2nc3ccccc3o2)c2ccccn2)nc1	20.3%	10.9%	19.5%	29.7%	16.4%	7.72% (active)	0.423% (active)	2.62% (active)	-1.59% (active)	-4.91% (active)	16.8%	23%	31.7%	24.5%	10.6%	29.2%	-58% (active)	-8.29% (active)	0.582% (active)	25.2%
Cc1c(O)c(N=Nc2ccc(C(=O)O)c(O)c2)c2ccccc2c1O	94.3%	60.6%	97.4%	86.4%	13.3%	119%	116%	81.7%	95.6%	53.4%	117%	96.9%	109%	105%	101%	77.4%	96.1%	92.5%	86.4%	131%
C[C@]12C=CC(=O)C=C1[C@@H](F)C[C@@H]1[C@@H]2[C@@H](O)C[C@@]2(C)[C@H]1CC[C@]2(O)C(=O)CO	95.1%	125%	81.8%	80.6%	126%	96.9%	123%	96.1%	96.1%	92.5%	108%	103%	145%	96.2%	108%	97.1%	120%	110%	103%	124%
CCCCCCCCCCCCc1ccc([N+](CC)(CC)CC)cc1	58.8%	16.3%	-11.1% (active)	41.7%	45.8%	47.8%	48.9%	58.7%	13.6%	32.5%	96%	39.3%	33.5%	31.7%	29.6%	25.1%	-75.5% (active)	11.1%	32.9%	28.9%
O=C(O)c1ccc(-c2nn(-c3ccc(C(=O)O)cc3)cc2CNc2ccc(Br)cc2)cc1	102%	102%	106%	115%	111%	94.1%	101%	101%	101%	97.6%	100%	99%	97.6%	105%	106%	101%	103%	97.6%	102%	103%
